Common to all, as to experiment: NCI-60 one-dose screen, 48 h (100 = growth as untreated, 0 = no growth, -100 = all killed)
Common to all, as to conditions: 10 µM unless noted

Assay [1] deals with NCI-H23 lung.
The subject of assay [2] is NCI-H226 lung.
The subject of assay [3] is NCI-H322M lung.
For assay [4], the system named is HOP-62 NSCLC.
Assay [5] concerns NCI-H460 lung.
The test system of assay [6] is HOP-92 NSCLC.
Assay [7] has as its system NCI-H522 lung.
Assay [8] deals with 786-0 renal.
The test system of assay [9] is COLO 205 colon.
In assay [10] the test system is DU-145 prostate.
Assay [11] deals with K-562 leukemia.
The test system of assay [12] is MALME-3M melanoma.
The subject of assay [13] is MDA-MB-231 breast.
For assay [14], the system named is RXF 393 renal.
Assay [15] has as its system SF-268 CNS.
Assay [16] has as its system SF-295 CNS.
The test system of assay [17] is SF-539 CNS.
Assay [18] has as its system UACC-257 melanoma.
The subject of assay [19] is M14 melanoma.
Assay [20] concerns A549/ATCC NSCLC.

The results in this text go back to PubChem BioAssay (NCI).

This is part of a sample that, as a whole, favours compounds with a hit. Of some 83,000 tested, about 20% had one in any assay.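 The endpoint reported here, percent growth, reads 100 for growth as untreated, 0 for no net growth and -100 for all cells dead.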 Unmarked numbers belong to inactive results. Calls of active or inactive are those of the source. How the source made its calls: active means growth percent below 10; inactive means the rest.

As to `O=S(=O)(NCCCNc1nccc(-c2c(-c3cccc(O)c3)nc3occn23)n1)c1ccc(Br)cc1`, the growth is 101% in [1]; 103% in assay [2]; 113% in assay [3]; 124% in assay [4]; 97.1% in assay [5]; 108% in assay [6]. In addition, the growth in [7] was 94.3%; in [8], 106%; in [9], 31.9%; in assay [10], 97%; in assay [11] it was 67.3%; in assay [12], 11.5%. Further, the growth in assay [13] was 64.3%; in assay [14] it was 82.6%; in [15], 97.1%; in [16], 111%; in assay [17] it was 110%; in assay [18], 18.4%. Moreover, the growth in assay [19] is 29%.
For the molecule `COc1cc2nc(-c3ccc(C(F)(F)F)cc3)cc(OCCN3CCCC3)c2cc1OC`, the growth was 80.9% in assay [1]; 82.7% in [2]; 88.9% in assay [3]; 83.6% in assay [4]; 68.1% in assay [5]; 60.7% in [6]. In addition, the growth in assay [7] is 95.7%; in assay [8], 76.4%; in assay [9], 77.9%; in assay [10], 84.1%; in [11], 47.4%; in assay [12], 85.8%. Further, the growth in assay [13] was 74.6%; in assay [14] it was 65.4%; in assay [15] it was 81%; in [16] it was 83%; in assay [17], 81.1%; in assay [18], 68.9%. Besides, the growth in assay [19] is 4.5% (active).
Turning to `COc1ccccc1/C=C1\COc2ccc(-c3ccccc3)cc2C1=O`, the growth in [1] was 68%; in [2] it was 88.4%; in assay [3], 80%; in assay [4], -55.3% (active); in assay [5] it was 12.2%; in assay [6], 49.3%. Also, the growth in assay [7] is 51.9%; in assay [8] it was -49.2% (active); in assay [9] it was 9.86% (active); in assay [10], 7.94% (active); in [11] it was 3.54% (active); in [12] it was 73.7%. For the same molecule, the growth in assay [13] was 43.8%; in assay [15] it was 22.1%; in assay [16], 22.2%; in assay [17] it was 30.5%; in assay [18], 56.9%; in assay [19], 17.4%.
Take `Clc1ccc(N2N=C(c3cccc(Nc4ccncc4)c3)CC2c2ccc(Br)cc2)cc1` (configuration not stated): the growth in [1] is 57.1%; in assay [2], 92.2%; in [3] it was 66.2%; in assay [4], -39.3% (active); in [5], -82.6% (active); in assay [6], 60.3%. Also, the growth was -13.2% (active) in [7]; 105% in [8]; -48.7% (active) in [9]; 24.8% in [10]; 1.38% (active) in assay [11]; -40.5% (active) in assay [12]. The growth in assay [13] was 31.8%; in [15] it was 72.2%; in assay [16], -69% (active); in assay [17], 83.8%; in assay [18], 77.8%; in [19], 107%.
Take `CCNNC(=O)[C@@H]1[C@H](c2cc(OC)c(OC)c(OC)c2)c2cc3c(cc2[C@H](O)[C@H]1CO)OCO3`: the growth in assay [1] is 24%; in assay [2] it was -21.5% (active); in assay [3], 43.7%; in [4], 36.3%; in [5], 1.59% (active); in assay [6], 9.16% (active). Besides, the growth was -18.7% (active) in assay [7]; 0.908% (active) in assay [8]; -63.6% (active) in [9]; -24% (active) in assay [10]; 13.7% in [11]; 56.3% in assay [12]. Moreover, the growth in assay [13] was 39.6%; in [14], 15.3%; in assay [15], 31.1%; in assay [16], 9.93% (active); in assay [17] it was -10.9% (active); in assay [18], 53%. Also, the growth in assay [19] is -19.5% (active).
As to `CC1=CC[C@@H]2CC[C@]3(C)[C@H](CC[C@@H]4[C@@]5(C)CCCNC(C)(C)[C@@H]5CC[C@]43C)[C@H]2[C@@H]1C`, the growth in assay [1] is 63.1%; in assay [2], 107%; in assay [3] it was 20.7%; in assay [4], 105%; in assay [5] it was -70.4% (active); in assay [6] it was 23.8%. In addition, the growth is 96.1% in assay [7]; -72.5% (active) in assay [8]; -93.5% (active) in assay [9]; -7.26% (active) in [10]; 3.21% (active) in assay [12]; -7.94% (active) in assay [13]. Further, the growth in [15] was 40.2%; in assay [16], -35.2% (active); in assay [17], 77.5%; in assay [18], 76.7%; in [19], 15.5%.
Take `CN1CCN(c2cnc(C(=O)Nc3cc(F)cc4cccnc34)cn2)CC1`: the growth is 39.6% in assay [1]; 90.1% in assay [2]; 83.9% in [3]; 98.6% in [4]; 103% in assay [5]; 79.1% in [6]. Moreover, the growth in [7] is 22%; in assay [8], 56%; in [9] it was 21.2%; in assay [10], 72.3%; in assay [11], 16.9%; in assay [12], 42.2%. The growth in assay [13] is 33.4%; in assay [15], 93.7%; in assay [16], 94.3%; in assay [17], 71.8%; in assay [18] it was 44.8%; in [19], 51.4%.
Take `CNC(=O)Nc1ccc(-c2nc(N3CCOCC3)nc3c2cnn3C2CCOCC2)cc1`: the growth in assay [1] is 17.5%; in assay [2], -12.4% (active); in assay [3], -9.52% (active); in [4], -11% (active); in assay [5] it was 11.8%; in [6], -27.6% (active). Also, the growth was -0.372% (active) in [7]; -1.33% (active) in assay [20]; 5.84% (active) in assay [9]; 9.63% (active) in [10]; 20.1% in assay [11]; -37.6% (active) in assay [12]. For the same molecule, the growth was 5.07% (active) in assay [13]; -35.3% (active) in [14]; 15.7% in assay [15]; -45% (active) in [16]; -24.4% (active) in assay [17]; -24.9% (active) in assay [18]. Also, the growth in assay [19] is -12.1% (active).
